Data as given in PubChem BioAssay (Tox21).
Results filed as inconclusive are left out. A call without a number means that no potency is given here. Activity calls are given as the source filed them. Unless noted, calls come from the whole dose curve.

Legend:
[1] = Nuclear factor erythroid 2-related factor 2/antioxidant responsive element (Nrf2/ARE) small molecule agonists: qHTS cell viability counter screen in human keratinocytes (AID 1919968; active = well fitted curve in the direction sought with a large enough effect in the repeat runs; an effect the other way counts as inactive or inconclusive; note: nearly all actives have a fitted effect of over 55% in size; note: potency is the fitted concentration of half-maximal effect)
Summary of the method: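 Fluorescence read-out from CellTiter-Fluor after 1 h at 37 C. Wells held HaCaT-derived ARE-luciferase reporter cells (1,500/well) treated 23 h with DMSO-dissolved compounds. Run in the same wells as the luciferase agonist read.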

[2] = Nuclear factor erythroid 2-related factor 2/antioxidant responsive element (Nrf2/ARE) small molecule agonists: luciferase reporter gene qHTS assay in human keratinocytes (AID 1919969); note: nearly all actives have a fitted effect of over 35% in size; note: potency is the fitted concentration of half-maximal effect
[3] = biological target: Gonadotropin-releasing hormone receptor (Homo sapiens) (UniProt P30968); test: Human gonadotropin-releasing hormone receptor (GnRHR) small molecule agonists, calcium flux assay in GnRHR-HEK293 cells (AID 1920063); note: nearly all actives have a fitted effect of over 35% in size
Summary of the method: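 Calcium-dye fluorescence, Ex/Em=480/540, recorded every 1 sec over 3 min after compound addition to GnRHR-HEK293 cells. Cells had been seeded 18 hours earlier and dye-loaded for 1 hour at 37 C. Fifteen concentrations, triplicates.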

[4] = biological target: KiSS-1 receptor (Homo sapiens) (UniProt Q969F8); test: Human kisspeptin (KISS1R) small molecule agonists, calcium flux assay in KISS1R-HEK293 cells (AID 1920064; active = well fitted curve in the direction sought with a large enough effect in the repeat runs; an effect the other way counts as inactive or inconclusive)
Summary of the method: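 Calcium flux read-out: kinetic fluorescence at Ex/Em=480/540, 1 s intervals over 3 min, after pin-tool compound addition to dye-loaded KISS1R-HEK293 cells. Fifteen concentrations, triplicates.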

[5] = G protein-coupled receptor (GPCR) small molecule agonists, calcium flux assay: HEK293 wild type cell line counter screen (AID 1920065)
Summary of the method: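 Agonist mode; 18 h seeding at 37 C, 1 h dye load at 37 C; compounds pinned from DMSO, ATP as positive control; kinetic fluorescence 480/540 nm, 3 min, 1 s reads; 15 concentrations, triplicate.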

[6] = p53 small molecule agonists, cell-based qHTS assay with human liver microsomes (AID 1963577);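 note: p53 response element beta-lactamase reporter cells with liver microsomes plus NADPH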
Summary of the method: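 With metabolic activation: human liver microsomes (0.5 mg/mL final) plus NADPH (0.5 mg/mL final) added alongside compounds to p53RE-bla cells; 16 h 37 C exposure; beta-lactamase read by LiveBLAzer fluorescence.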

[7] = p53 small molecule agonists, cell-based qHTS assay with rat liver microsomes (AID 1963578)
Summary of the method: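 Metabolic activation by rat liver microsomes and NADPH, each 0.5 mg/mL final, added right after compounds to p53RE-bla reporter cells (4,000/well, plated 5 h earlier). 16 h at 37 C, then LiveBLAzer substrate for 2 h at room temperature in the dark; fluorescence read-out.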

[8] = biological target: 5-hydroxytryptamine receptor 2A (Homo sapiens) (UniProt P28223); test: 5-hydroxytryptamine receptor 2A (HTR2A) small molecule agonists, cell-based qHTS assay (AID 1963587); note: nearly all actives have a fitted effect of over 30% in size; note: potency is the fitted concentration of half-maximal effect
Summary of the method: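 CHO cells stably expressing human HTR2A, plated 18 h, loaded with calcium dye 1 h at 37 C. Agonist mode: compounds added and intracellular calcium fluorescence recorded kinetically for 2 min at 1 sec intervals.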

[9] = biological target: Muscarinic acetylcholine receptor M1 (Homo sapiens) (UniProt P11229); test: Cholinergic receptor muscarinic 1 (CHRM1) small molecule antagonists, cell-based qHTS assay (AID 1963588); note: nearly all actives have a fitted effect of over 40% in size
Summary of the method: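 Compounds were tested at 15 concentrations in three independent runs. Dye-loaded CHRM1-CHO cells were exposed 5 min at room temperature before stimulation by acetylcholine added at 50nM. Intracellular calcium was read kinetically on FDSS for 3 min.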

[10] = biological target: Muscarinic acetylcholine receptor M1 (Homo sapiens) (UniProt P11229); test: Cholinergic receptor muscarinic 1 (CHRM1) small molecule agonists, cell-based qHTS assay (AID 1963589); note: nearly all actives have a fitted effect of over 35% in size
Summary of the method: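 Calcium flux read-out: kinetic fluorescence at 1 sec intervals after pin-tool compound addition to dye-loaded CHRM1-CHO cells (human M1). Agonist mode; 15 concentrations tested in triplicate independent runs.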

[11] = biological target: Beta-2 adrenergic receptor (Homo sapiens) (UniProt P07550); test: Adrenergic beta2 receptor (ADRB2) small molecule antagonists, cell-based qHTS assay (AID 1963592); note: series mostly up to about 92 µM; nearly all actives have a fitted effect of over 50% in size
Summary of the method: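 Assay format: CHO-ADRB2 cells, 18-20hr seeding at 37C/5% CO2, then compound plus 1nM isoproterenol agonist mix for 0.5hr RT. Homogeneous time-resolved fluorescence cAMP detection after 1hr, expressed as 665/615 nm ratio.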

[12] = biological target: D(2) dopamine receptor (Homo sapiens) (UniProt P14416); test: Dopamine D2 receptor (DRD2) small molecule agonists, cell-based qHTS assay (AID 1963594); note: nearly all actives have a fitted effect of over 35% in size
Summary of the method: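 HEK293 cells stably expressing human DRD2, pre-treated with PDE inhibitor Ro20-1724 (0.1 mM final) and compound 10 min at room temperature, then stimulated with NKH477 (200nM […]) for 30 min. cAMP read by HTRF (665/620 nm).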

[13] = biological target: D(2) dopamine receptor (Homo sapiens) (UniProt P14416); test: Dopamine D2 receptor (DRD2) small molecule antagonists, cell-based qHTS assay (AID 1963595; active = well fitted inhibition curve with a large enough effect in the signal ratio in the repeat runs, with a control signal flat; the % refers to the signal ratio)
Summary of the method: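 Antagonist mode in DRD2-HEK293 cells: after compound addition with 0.1 mM Ro20-1724, cells received quinpirole (12 nM) and NKH477 (200 nM) for 30 min at room temperature; HTRF cAMP read after 1 h detection.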

[14] = p53 small molecule agonists, cell-based qHTS assay with rat liver microsomes: qHTS cell viability counter screen (AID 1963580); note: nearly all actives have a fitted effect of over 45% in size
Summary of the method: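 After the beta-lactamase ratio was read, CellTiter-Glo was added to the same wells and luminescence measured at 30 min; cells had been treated 16 h at 37 C with compounds, rat liver microsomes and NADPH (0.5 mg/mL final each).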

[15] = p53 small molecule agonists, cell-based qHTS assay: qHTS cell viability counter screen (AID 1963581); note: nearly all actives have a fitted effect of over 45% in size
Summary of the method: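 Cytotoxicity read-out: ATP-based luminescence (CellTiter-Glo, 30 min RT) measured in the same wells as the p53 reporter assay, HCT-116 p53RE-bla cells, 16 h compound exposure at 37 C.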

[16] = p53 small molecule agonists, cell-based qHTS assay (AID 1963582; active = well fitted activation curve with a large enough effect in the signal ratio in the repeat runs, not every such curve was filed as active; the % refers to the signal ratio)
Summary of the method: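 Fluorescence intensity read-out of a beta-lactamase reporter under a p53 response element. Cells were exposed to DMSO-dissolved compounds for 16 h at 37 C, then developed with FRET substrate for 2 h at RT.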

[17] = biological target: 5-hydroxytryptamine receptor 2A (Homo sapiens) (UniProt P28223); test: 5-hydroxytryptamine receptor 2A (HTR2A) small molecule antagonists, cell-based qHTS assay (AID 1963586); note: nearly all actives have a fitted effect of over 45% in size
Summary of the method: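 CHO cells stably expressing human HTR2A were plated for 18 h at 37 C, then loaded with calcium dye for 1 h. Compounds were preincubated 5 min at room temperature before DOI (4 nM solution) was added. Kinetic fluorescence was read for 3 min.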

[18] = cAMP Responsive Elements (CRE) small molecule agonists, cell-based qHTS assay (AID 1963590)
Summary of the method: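 Beta-lactamase reporter readout: LiveBLAzer B/G FRET substrate, 2 h at room temperature, added after 3 h compound treatment of CRE-bla HEK 293T cells at 37 C/5% CO2.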

[19] = cAMP Responsive Elements (CRE) small molecule antagonists, cell-based qHTS assay (AID 1963591; active = well fitted inhibition curve with a large enough effect in the signal ratio in the repeat runs, not every such curve was filed as active; the % refers to the signal ratio)
Summary of the method: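 HEK293T CRE-bla; 18 h preincubation; compound pin-transfer; NKH477 0.25 uM final, 3 h, 37 C; LiveBLAzer FRET substrate 2 h RT.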

[20] = biological target: Beta-2 adrenergic receptor (Homo sapiens) (UniProt P07550); test: Adrenergic beta2 receptor (ADRB2) small molecule agonists, cell-based qHTS assay (AID 1963593);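 note: CHO cells stably overexpressing human ADRB2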
Summary of the method: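 CHO cells stably over-expressing ADRB2 were plated overnight at 37C, then dosed with compounds plus a stimulation mix containing 100uM IBMX and 25uM Ro-20-1724 for 0.5hr at room temperature. cAMP was measured by HTRF competition, 1hr.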

Sequence of D(2) dopamine receptor (Homo sapiens) (P14416 whole entry, looked up): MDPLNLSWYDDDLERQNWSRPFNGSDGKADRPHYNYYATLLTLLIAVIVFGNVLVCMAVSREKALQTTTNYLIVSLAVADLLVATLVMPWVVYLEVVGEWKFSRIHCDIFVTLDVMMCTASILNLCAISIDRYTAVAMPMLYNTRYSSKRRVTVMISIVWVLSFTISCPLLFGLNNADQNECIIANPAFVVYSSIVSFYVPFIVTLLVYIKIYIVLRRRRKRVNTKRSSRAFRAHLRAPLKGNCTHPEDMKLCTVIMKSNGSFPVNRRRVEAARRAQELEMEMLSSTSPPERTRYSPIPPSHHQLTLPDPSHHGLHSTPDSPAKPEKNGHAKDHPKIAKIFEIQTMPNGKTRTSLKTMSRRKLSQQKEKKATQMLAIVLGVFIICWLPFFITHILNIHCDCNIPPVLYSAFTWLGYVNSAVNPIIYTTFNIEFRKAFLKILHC
Sequence of Muscarinic acetylcholine receptor M1 (Homo sapiens) (P11229 whole entry, looked up): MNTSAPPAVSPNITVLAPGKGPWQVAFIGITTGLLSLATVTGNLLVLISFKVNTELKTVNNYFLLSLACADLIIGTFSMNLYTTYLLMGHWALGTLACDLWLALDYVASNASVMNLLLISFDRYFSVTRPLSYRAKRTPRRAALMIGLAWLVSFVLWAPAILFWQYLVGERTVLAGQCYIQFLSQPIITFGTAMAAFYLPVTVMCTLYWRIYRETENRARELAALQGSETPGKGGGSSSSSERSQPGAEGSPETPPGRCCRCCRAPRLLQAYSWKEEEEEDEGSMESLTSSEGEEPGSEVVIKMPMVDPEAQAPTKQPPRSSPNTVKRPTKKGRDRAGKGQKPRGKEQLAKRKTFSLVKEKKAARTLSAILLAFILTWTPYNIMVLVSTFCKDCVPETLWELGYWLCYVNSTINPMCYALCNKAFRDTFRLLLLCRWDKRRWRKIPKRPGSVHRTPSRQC
Sequence of Beta-2 adrenergic receptor (Homo sapiens) (P07550 whole entry, looked up): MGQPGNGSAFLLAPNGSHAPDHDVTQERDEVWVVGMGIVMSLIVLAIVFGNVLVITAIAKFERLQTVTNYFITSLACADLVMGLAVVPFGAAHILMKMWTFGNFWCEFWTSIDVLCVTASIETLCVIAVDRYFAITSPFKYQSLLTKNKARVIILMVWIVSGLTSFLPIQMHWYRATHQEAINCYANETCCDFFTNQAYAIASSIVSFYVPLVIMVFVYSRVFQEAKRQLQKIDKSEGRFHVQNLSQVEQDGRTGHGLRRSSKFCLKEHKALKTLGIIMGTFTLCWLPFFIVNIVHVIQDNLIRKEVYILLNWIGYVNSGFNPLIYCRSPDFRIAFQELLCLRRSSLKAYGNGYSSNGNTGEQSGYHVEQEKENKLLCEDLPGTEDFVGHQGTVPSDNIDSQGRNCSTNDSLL
Sequence of Gonadotropin-releasing hormone receptor (Homo sapiens) (P30968 whole entry, looked up): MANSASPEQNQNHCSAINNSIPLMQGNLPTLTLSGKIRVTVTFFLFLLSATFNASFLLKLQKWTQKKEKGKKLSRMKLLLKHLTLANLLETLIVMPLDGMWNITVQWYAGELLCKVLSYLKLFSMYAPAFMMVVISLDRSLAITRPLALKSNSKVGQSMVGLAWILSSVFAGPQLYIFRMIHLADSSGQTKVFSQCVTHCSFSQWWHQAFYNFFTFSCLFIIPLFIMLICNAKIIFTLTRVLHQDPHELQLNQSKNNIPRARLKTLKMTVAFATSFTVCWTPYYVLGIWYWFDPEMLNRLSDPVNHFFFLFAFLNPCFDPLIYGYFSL
Sequence of KiSS-1 receptor (Homo sapiens) (Q969F8 whole entry, looked up): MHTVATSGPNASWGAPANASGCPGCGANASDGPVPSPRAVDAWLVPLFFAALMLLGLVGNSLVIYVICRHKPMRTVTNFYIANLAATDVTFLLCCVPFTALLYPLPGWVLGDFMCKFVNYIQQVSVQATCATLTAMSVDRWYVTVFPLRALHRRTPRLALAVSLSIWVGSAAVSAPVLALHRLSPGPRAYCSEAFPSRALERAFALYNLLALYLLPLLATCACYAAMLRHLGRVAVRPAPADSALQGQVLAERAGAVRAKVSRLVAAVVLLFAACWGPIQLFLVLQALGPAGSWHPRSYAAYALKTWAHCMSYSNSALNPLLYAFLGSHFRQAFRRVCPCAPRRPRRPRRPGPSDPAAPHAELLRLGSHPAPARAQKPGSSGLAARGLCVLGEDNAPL
Sequence of 5-hydroxytryptamine receptor 2A (Homo sapiens) (P28223 whole entry, looked up): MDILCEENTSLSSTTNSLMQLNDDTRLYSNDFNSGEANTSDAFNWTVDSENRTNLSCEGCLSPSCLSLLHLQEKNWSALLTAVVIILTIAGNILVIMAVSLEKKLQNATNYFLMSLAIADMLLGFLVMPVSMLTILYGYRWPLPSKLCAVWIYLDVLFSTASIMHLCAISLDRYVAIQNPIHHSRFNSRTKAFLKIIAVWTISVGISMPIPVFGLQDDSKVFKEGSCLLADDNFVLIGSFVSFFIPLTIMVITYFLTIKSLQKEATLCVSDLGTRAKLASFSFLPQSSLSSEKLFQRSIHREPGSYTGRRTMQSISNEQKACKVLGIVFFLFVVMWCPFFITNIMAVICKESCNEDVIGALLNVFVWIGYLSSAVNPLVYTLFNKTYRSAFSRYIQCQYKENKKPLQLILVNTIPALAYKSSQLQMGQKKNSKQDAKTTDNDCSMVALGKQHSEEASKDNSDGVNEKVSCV

SMILES | Potency [1] | Potency [2] | Potency [3] | outcome [4] | outcome [5] | Potency [6] | Potency [7] | Potency [8] | Potency [9] | Potency [10] | Potency [11] | Potency [12] | Potency [13] | Potency [14] | Potency [15] | Potency [16] | Potency [17] | Potency [18] | Potency [19] | Potency [20]
CCc1nn(C2CCCCC2)c2cc(C3(C#N)CCC(C(=O)O)CC3)ccc12 (stereo not given) | inactive | inactive | inactive | inactive | inactive | inactive | inactive | inactive | inactive | inactive | inactive | inactive | inactive |  |  |  |  |  |  | 
CN(C)C(=O)C1(N2CCCCC2)CCN(CC[C@@]2(c3ccc(Cl)c(Cl)c3)CN(C(=O)c3ccccc3)CCO2)CC1 | 22.7 µM (active) | inactive | inactive | inactive | inactive | inactive | inactive | inactive |  | inactive | inactive |  |  |  |  |  |  |  |  | 
CC(C)(C)C1CCC(=O)CC1 | inactive | 68.6 µM (active) | inactive | inactive | inactive | inactive | inactive | inactive | inactive | inactive | inactive | inactive | inactive | inactive | inactive | inactive | inactive | inactive | inactive | 
FC(F)(F)C(F)(F)C(F)(F)C(F)(F)C(F)(F)C(F)(F)C(F)(F)C(F)(F)Br | inactive | inactive | inactive | inactive | inactive | inactive | inactive | inactive | inactive | inactive | inactive |  | inactive | inactive | inactive | inactive | inactive | inactive | inactive | 
O=C(O)CCC(=O)OC[C@@H](NC(=O)C(Cl)Cl)[C@H](O)c1ccc([N+](=O)[O-])cc1 | inactive | inactive | inactive | inactive | inactive | inactive | inactive | inactive | inactive | inactive | inactive | inactive | inactive | inactive | inactive | inactive | inactive | inactive | inactive | inactive
Cn1c(=O)c2c(ncn2CC(=O)O)n(C)c1=O | inactive | inactive | inactive | inactive | inactive | inactive | inactive | inactive | inactive | inactive | inactive | inactive | inactive | inactive | inactive | inactive | inactive | inactive | inactive | 
Oc1cccc2[nH]ccc12 | inactive | inactive | inactive | inactive | inactive | inactive | inactive | inactive | inactive | inactive |  | inactive | inactive | inactive | inactive | inactive | inactive | inactive | inactive | inactive
CC(C)(C)C(=O)CC(=O)C(C)(C)C | inactive | inactive | inactive | inactive | inactive | inactive | inactive | inactive | inactive | inactive | inactive | inactive | inactive | inactive | inactive | inactive | inactive | inactive | inactive | 
CCN(CC)CC(=O)Nc1c(C)cccc1C(=O)OC | inactive | inactive | inactive | inactive | inactive | inactive | inactive | inactive | inactive | inactive | inactive |  | inactive | inactive | inactive | inactive | inactive | inactive | inactive | inactive
Cc1ccc(OC(=O)c2ccccc2O)cc1 | inactive | inactive | inactive | inactive | inactive | inactive | inactive | inactive | inactive | inactive | inactive | inactive | inactive |  |  | inactive |  |  |  | inactive
COc1cc2c(cc1OC)C(C(C(=O)N(CCc1ccc(OC)c(OC)c1OC)CCc1ccc(OC)c(OC)c1OC)c1ccccc1)=NCC2 (stereo not given) | inactive | inactive | inactive | inactive | inactive | inactive | inactive | 12 µM (active) | inactive | inactive |  |  |  | inactive | inactive | inactive | inactive |  |  | 
CCCOC(=O)c1ccc(N)cc1 | inactive | inactive | inactive | inactive | inactive | inactive | inactive | inactive | inactive | inactive | inactive | inactive | inactive | inactive | inactive | inactive | inactive | inactive | inactive | inactive
CC(C)CCCCCCc1ccc(OCCOCCO)cc1 | inactive | inactive | inactive | inactive | inactive | inactive | inactive | inactive | inactive | inactive | inactive | inactive | inactive | inactive | inactive | inactive | inactive | inactive | inactive | inactive
COc1cc(O)cc(O)c1 | inactive | inactive | inactive | inactive | inactive | inactive | inactive | inactive | inactive | inactive | inactive | inactive | inactive | inactive | inactive | inactive | inactive | inactive | inactive | inactive
